Shown is part of a subset that was picked to be rich in hits.
CHX counter = counter-screen for Shiga toxin inhibitors: cycloheximide protein synthesis inhibition. cell reporter, cycloheximide protein synthesis inhibition counterscreen. max response, %. 12% of 300,000 active. AID 2314; in the data active = max response mostly above about 13%, no sharp cut-off; inactive = mostly below about 14%; note: read at 38.3 µM for the half of the compounds with a filed dose
MARV entry inh = inhibitors of Marburg virus binding or cell entry. Marburg virus pseudotyped entry inhibition, cell reporter. Potency, µM (doses to about 37.8 µM), actives largely listed as inhibitors. 1.8% of 300,000 active; calls by dose curve; tested in HEK293 cells
Shiga toxin inh = Shiga toxin inhibition | Vero cells, Shiga toxin protein synthesis inhibition reporter | inhibition, % at 38.7 µM | 9.2% of 290,000 active | AID 2315; in the data active = inhibition mostly above about 28%, no sharp cut-off; inactive = mostly below about 43%
LASV entry inh = inhibitors of Lassa virus binding or cell entry; Lassa virus pseudotype entry inhibition, cell reporter; Potency, µM (series often up to 37.9 µM), hits mostly inhibitors; 1.2% of 300,000 active; calls by dose curve; tested in HEK293 cells; note: nearly all actives have a fitted effect of over 50% in size
AMA1-RON2 inh = AMA1-RON2 (P. falciparum) interaction inhibition | AlphaScreen AMA1-biotinylated RON2 peptide binding | 0.2% of 360,000 active | AID 720542 | Potency, µM (top dose mostly 58.2 µM), most hits filed as inhibitors; active = well fitted inhibition curve with a large enough effect; inconclusive = small, poorly fitted or top-dose-only effect; inactive = no such curve, though single readings can be large or run the other way; note: nearly all actives have a fitted effect of over 45% in size
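AMA1 (3D7) with his tag at 25 nM final met compounds first, then biotinylated RON2 peptide at 25 nM; detection used donor plus acceptor beads, 10 µg/mL apiece, read by AlphaScreen after 30 min at room temperature.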
A number is an active result; - = inactive; ? = inconclusive; . = no result shown; ! = not active in a repeat; [ ] = dose if it differs, or a comment.

SMILES	CHX counter	MARV entry inh	Shiga toxin inh	LASV entry inh	AMA1-RON2 inh
CCOC(=O)c1cccc(NC(=O)c2ccc3nc(CCc4ccccc4)oc3c2)c1	.	.	.	-	.
Cc1cc(=O)oc2cc(NC(=O)c3cc(F)ccc3F)ccc12	.	.	.	.	-
Cc1ccccc1NC(=O)Cn1c(=O)n(CCC(=O)N2CCc3ccccc3C2)c(=O)c2ccccc21	.	-	.	-	.
c1ccc(-c2sc3ccccc3c2-c2ccc(OCCN3CCCC3)cc2)cc1	.	.	.	.	-
O=C(Nc1cccc(-c2cn3cccnc3n2)c1)c1ccc2c(c1)OCO2	-	-	-	-	-
COc1cc(/C=N\n2cnnc2)ccc1OCC(=O)Nc1ccc(C)cc1	-	-	-	-	-
S=c1nccc(-c2cccs2)[nH]1	-	?	-	-	-
C=CCOC(=O)N[C@H](c1ccc2ccccc2c1)[C@H](C)C=CCC(=O)OC	.	-	.	?	.
Cc1ccc(CNC(=O)Nc2ccccc2)c(C)c1	30.6	?	64.0	-	-
COc1cc(OC)c(-c2nc(-c3ccncc3)no2)cc1OC	-	.	-	.	-
CCOc1ccc(C(=O)NCCc2csc(-c3ccc(C(F)(F)F)cc3)n2)cc1OCC	.	.	.	-	.
COc1ccc(N=Nc2c(C)[nH][nH]c2=O)cc1	35	-	103	-	-
COc1ccc(-n2c(=S)[nH]c3cc(C(=O)Nc4ccccc4OC)ccc3c2=O)c(OC)c1	-	-	-	6.31µM	-
O=C(Nc1cccnc1Cl)c1cc(-c2ccc(Cl)cc2)on1	-	-	-	-	-
COc1cc(NS(=O)(=O)c2ccc(-c3cc(C)no3)cc2)cc(OC)c1	.	.	.	-	.
O=C1c2ccccc2NC2(CCCCC2)N1N=C1CCCCC1	60.0	-	44.2	-	-
O=C(COC(=O)C1=COCCO1)Nc1cccc(Oc2ccccc2)c1	-	-	-	-	-
O=C(N/N=C/c1cc2ccccc2nc1Cl)c1ccncc1	-	-	-	-	-
O=C(NNC1=NCCCCC1)Nc1cccc(Cl)c1	12	?	-	?	-
Cc1ccc2c(CC(=O)N3CCc4ccccc43)coc2c1	23	?	100	-	-
COc1cc(OC)cc(C(=O)Nn2c(C)nc3ccccc3c2=O)c1	-	-	-	-	-
Cc1cccc(NC(=S)NNC(=O)c2csc(C)c2)c1	24.0	?	22.3	?	-
CSc1ccccc1OCc1cc(C(=O)N(C)Cc2c(C)n[nH]c2C)no1	14	-	-	-	-
CC1(C)CC2CC(C)(CN2S(=O)(=O)c2ccc(F)cc2F)C1 (stereo not drawn)	.	.	.	.	-
O=C(Cc1ccc([N+](=O)[O-])cc1)NCc1cccnc1	-	-	-	-	-
SMILES	CHX counter	MARV entry inh	Shiga toxin inh	LASV entry inh	AMA1-RON2 inh
COC(=O)CSc1nc(-c2ccccc2)cc(-c2ccco2)c1C#N	41.0	?	83.3	-	-
CCN(CC)S(=O)(=O)c1ccc2oc(C(=O)NCc3ccc(F)cc3)c(C)c2c1	-	?	-	5.8µM	-
C=CCNC(=O)C1CC(=O)N(c2ccc(OCC(=O)Nc3ccccc3)cc2)C1 (stereo not drawn)	30	-	48	-	-
NNc1nc2c(F)cc(F)cc2s1	70	?	82	-	-
O=C(/C=C/Nc1ccc(F)cc1)c1ccc(Oc2ncccn2)cc1	15	-	-	-	-
Cc1noc(C)c1COc1ccc(C(=O)N2CCN(S(=O)(=O)c3ccc(F)cc3)CC2)cc1	.	-	.	-	-[11.6 µM]
CN(C(=O)CSc1n[nH]c(N)n1)C1CCCCC1	.	.	.	.	-
COc1ccccc1/C=N/NC(=O)c1cccc(NC(=O)c2ccccc2C)c1	-	-	-	-	-
O=C(COc1ccc(Cl)cc1Cl)NNC(=S)NCc1ccco1	16.6	.	-	.	-
COCCC(=O)N1CCC(Oc2ccc(C(=O)N(C)CCCC3CCCC3)cc2)CC1	26	.	57	.	-
COc1ccc(CNc2ccc(S(N)(=O)=O)cc2)cc1	-	-	-	-	-
CN(C(=O)CSc1nc2ccc(NC(=O)c3ccco3)cc2s1)c1ccccc1	.	?	.	-	.
Fc1ccc(-c2nc3ccccn3c2NCc2ccc3c(c2)OCO3)cc1	-	?	-	-	?
CCn1cc(Br)c(C(=O)Nc2ccc(C(=O)OC(C)C)cc2)n1	-	-	-	.	-
O=C(/C=C/c1ccc([N+](=O)[O-])cc1)NCc1ccccn1	-	-	-	-	-
CCOc1ccc(/C=N/N2C(C)CCCC2C)cc1 (stereo not drawn)	37	-	-	-	-
Brc1ccc(C2=CC(c3ccco3)n3nnnc3N2)cc1 (stereo not drawn)	16	-	57	-	-
O=C(/C=C/c1ccc(O)cc1)c1c(O)cc(O)cc1O	-	.	-	.	-
Nc1ccc(SCc2nc3cccc4c3n2CCC4)cc1	25.1	.	55.2	.	-
Cc1ccc(C(=O)Nc2cc3c(cc2Cl)OCCCO3)cc1	50	?	65	?	-
CC1CCN(CC(=O)N2CCCc3c2c(=O)oc2ccc(OCc4ccccc4)cc32)CC1	-	7.08µM	-	0.631µM!	-
CCN1CCCC1CN(Cc1cc2ccc(C)cc2[nH]c1=O)C(=S)Nc1ccc(OC)cc1 (stereo not drawn)	-	-	-	?	-
CCOC(=O)C1=CCN(S(=O)(=O)c2ccc(C)cc2)C1c1cccc(C)c1 (stereo not drawn)	.	.	.	.	-
O=C(Nc1ccc(-c2noc(-c3cccs3)n2)cc1)c1cccnc1	27	?	59	?	-
CCn1c(SCC(=O)Nc2ccc(C(C)=O)cc2)nc2nc3c(cc2c1=O)CCCC3	26.5	-	45.6	-	-
SMILES	CHX counter	MARV entry inh	Shiga toxin inh	LASV entry inh	AMA1-RON2 inh
COc1cccc(NC(=O)Nc2cc(C)on2)c1	23	.	.	.	-
COc1ccccc1C(=O)NCCCNc1ccc([N+](=O)[O-])cc1	-	-	-	-	-
O=C(Nc1cccnc1)c1ccc([N+](=O)[O-])o1	38	.	71	.	-
CCOC(=O)C1=C(C)NC(=O)N[C@H]1c1ccc2c(c1)OCO2	.	-	.	.	.
O=C(Nc1ccc(N2CCCC2=O)cc1)c1cccc(F)c1	39	?	76	-	-
O=C(Nc1ccc(F)cc1)N(CCCN1CCOCC1)Cc1cc2cc3c(cc2[nH]c1=O)OCO3	-	-	-	-	-
CC(=O)N/N=C(\N)c1nonc1N	-	-	-	.	-
CCCc1cc(C(=O)Nc2cccnc2)no1	72.2	.	89.4	.	-
CCC(=O)Nc1cccc(NC(=S)NC(=O)c2cc3ccccc3o2)c1	35	?	72	?	-
CN(C)C=Nc1ccc2nc3c(cc2c1)[nH]c1ccccc13	39	.	74	.	-
Cc1noc(C)c1CCC(=O)Nc1cc(C(=O)O)ccc1Cl	.	.	.	.	-
CC(C)C1N=C(c2ccc3c(c2)OCO3)CC(c2ccccc2O)N1 (stereo not drawn)	39	.	79	.	-
Cn1nnc(NC(=O)c2ccc(C(C)(C)C)cc2)n1	46.0	-	45.1	-	-
C/C(=N\NC(=O)c1ccc(C)cc1C)c1ccc(-n2ccnc2)cc1	27	-	-	?	-
CCc1nnc(NC(=O)c2ccc(-c3ccc(Cl)cc3)o2)s1	-	-	-	-	-
